Assay outcomes as filed in PubChem.
Tau ThT inhib – tau fibrillization inhibition (ThT binding) | recombinant tau K18 P301L, heparin-induced fibrillization, ThT fluorescence | AID 1460 | Potency, µM (doses to about 57.4 µM), without a hit: top-dose activity, negative = inhibition, hits mostly inhibitors | P10636 | 2.1% of 270,000 active; further: nearly all actives have a fitted effect of over 55% in size
Target sequence (P10636 561-689 P618L limits assumed): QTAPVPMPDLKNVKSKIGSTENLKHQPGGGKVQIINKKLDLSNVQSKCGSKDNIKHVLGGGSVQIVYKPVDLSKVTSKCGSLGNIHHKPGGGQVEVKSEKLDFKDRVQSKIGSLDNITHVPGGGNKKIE
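Using a mix of unlabeled (15 uM) and Alexa 594-labeled (0.24 uM) tau K18 P301L, heparin-triggered fibrillization over 6 hr at 37 C was scored by ThT fluorescence.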
VP16 counter – counter-screen for ROR gamma inhibitors: Gal4-VP16 reporter | 3.5% of 310,000 active | Potency, µM (highest dose often 53.6 µM), without a hit: at the highest dose activity, negative = inhibition, hits mostly inhibitors | Drosophila S2 Gal4-VP16 UAS-luciferase, luminescence, 20 h | AID 2546;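 further: Gal4-VP16 expression switched on by copper sulfate through the metallothionein promoter; nearly all actives have a fitted effect of over 50% in size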
Tau fibril FP – blocks human tau fibril formation measured by polarization. P10636. K18 P301L tau heparin fibrillization, Alexa594 FP, 6 h. Potency, µM (series often up to 57.7 µM), for inactives: at the highest dose activity, negative = inhibition, actives largely listed as inhibitors. 0.39% of 280,000 active; further: nearly all actives have a fitted effect of over 55% in size
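Read-out: fluorescence polarization of Alexa 594-labeled tau (0.24 uM), 555 nm excitation, 632 nm emission. Mixtures held 15 uM unlabeled K18 P301L, compound and 20 uM heparin, pH 7 acetate buffer, incubated 6 hr at 37 C.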
Tau fluor counter – counter-screen for tau fibril formation inhibitors | tau K18 P301L (four-repeat tau fragment) Alexa594 fluorescence, heparin fibrillization | 0.93% of 280,000 active | Potency, µM (doses to about 57.7 µM), for the others: at the top dose activity change, negative = decrease | AID 1463; further: nearly all actives have a fitted effect of over 55% in size
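Human K18 P301L tau (15 uM unlabeled plus 0.24 uM Alexa 594-labeled, final) in 100 mM sodium acetate pH 7 was mixed with compound and 20 uM heparin and incubated 6 hr at 37 C.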
RORgamma inh – ROR gamma (mouse) transcription inhibition; Potency, µM (series often up to 53.6 µM), for the others: at the highest dose activity change, negative = inhibition, usual class: inhibitors; Drosophila S2 Gal4-RORgamma UAS-luciferase reporter, 20 h; AID 2551; P51450; 5.4% of 310,000 active; further: nearly all actives have a fitted effect of over 60% in size
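Compounds are pin-transferred onto Drosophila Schneider cells expressing a copper-inducible Gal4–ROR gamma transactivation domain fusion. After 1 hr, copper sulfate is added to 700 uM final; luciferase is read 20 hr later.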
* hit, by the source's call; [ ] = another dose, or the depositor's remark. Most compounds without a hit are left out; they make up all but 7.3% or so of the library. The call rests on the fitted dose curve; in most records, active means well fitted curve in the direction sought with a large enough effect; inconclusive means small, poorly fitted or top-dose-only effect, or another doubt; inactive means no such curve, though single readings can be large; an effect the other way counts as inactive or inconclusive. On the % scale 0 is the no-effect control and ±100 the full control effect; potency means the concentration at half of the fitted maximal effect.

What do the screens show for `COC(=O)c1ccccc1NC(=O)Cn1nc(C)c2nn(-c3ccc(Cl)cc3)c(C)c2c1=O`?
Tau ThT inhib: -7.0%; Tau fibril FP: -0.6%; Tau fluor counter: -3.5%

How did Cc1cccc(Cc2c(C)nc3c(-c4ccccc4)c(C)[nH]n3c2=O)c1 do in these assays?
Tau ThT inhib: -15.7%; Tau fibril FP: -2.4%; Tau fluor counter: -17.0%

What do the screens show for `C=CCNc1nc(-c2c(C)nc3ncccn23)cs1`?
VP16 counter: -2.0%; RORgamma inh: 7.2%

Results for CCC(=O)N[C@@H]1CCc2cccc(OC)c2C1 ?
Tau ThT inhib: -3.3%; VP16 counter: 1.2%; Tau fibril FP: inconclusive; Tau fluor counter: -5.2%; RORgamma inh: 13.7%

What do the screens show for `COc1ccc(Nc2cc(C)c3cc(NC(=O)Cc4c(F)cccc4Cl)ccc3n2)cc1`?
Tau ThT inhib: inconclusive; Tau fibril FP: inconclusive; Tau fluor counter: 7.94µM*[quencher]

Results for Cn1cnc([N+](=O)[O-])c1S(=O)(=O)c1cccc(Cl)c1 ?
Tau ThT inhib: inconclusive; VP16 counter: 5.01µM*; Tau fibril FP: 12.0%; Tau fluor counter: -14.4%; RORgamma inh: 2.82µM*

What do the screens show for `S=c1[nH]nc(-c2cc3c(s2)-c2ccccc2CC3)o1`?
Tau ThT inhib: 12.6µM*; VP16 counter: 10µM*; Tau fibril FP: 13.0%; Tau fluor counter: inconclusive; RORgamma inh: 5.01µM*

What do the screens show for `O=C(O)c1cccc(N/N=C/C2=C(Cl)c3cc(Cl)ccc3SC2)c1`?
Tau ThT inhib: 6.31µM*; VP16 counter: -27.2%; Tau fibril FP: inconclusive; Tau fluor counter: inconclusive; RORgamma inh: 36.1%

How did OC(COCC(F)(F)C(F)(F)C(F)(F)C(F)F)Cn1c2ccc(Cl)cc2c2cc(Cl)ccc21 (centres undefined) do in these assays?
Tau ThT inhib: 5.1%; VP16 counter: inconclusive; Tau fibril FP: 10µM*; Tau fluor counter: inconclusive; RORgamma inh: inconclusive

Results for Cc1ccc(N2C(S)=C(C#N)C(=O)NC2c2ccco2)cc1 (centres undefined) ?
Tau ThT inhib: inconclusive; VP16 counter: -9.7%; Tau fibril FP: inconclusive; Tau fluor counter: -14.5%; RORgamma inh: 15.8µM*

Results for O=c1[nH]nc(Cc2ccc([N+](=O)[O-])cc2)c2ccccc12 ?
VP16 counter: -11.8%; RORgamma inh: 31.2%

Results for O=C(CNc1cccc2ccccc12)N/N=C/c1ccc(OC(=O)/C=C/c2ccco2)cc1 ?
Tau ThT inhib: inconclusive; VP16 counter: -13.6%; Tau fibril FP: 1.6%; Tau fluor counter: inconclusive; RORgamma inh: 43.5%

What do the screens show for `COc1ccc(NC(=S)NC2CCCCC2)c(OC)c1`?
Tau ThT inhib: -6.0%; VP16 counter: inconclusive; Tau fibril FP: 8.5%; Tau fluor counter: -9.0%; RORgamma inh: 3.16µM*

How did O=C(CSCc1ccccc1)N/N=C/c1cc2c(cc1Br)OCO2 do in these assays?
Tau ThT inhib: 0.5%; VP16 counter: 11.2µM*; Tau fibril FP: -4.7%; Tau fluor counter: -2.5%; RORgamma inh: inconclusive

What do the screens show for `Cc1ccc2oc3c(c(=O)c2c1)C1(C(=O)N(C)c2ccccc21)N(CCCO)C3=O` (centres undefined)?
Tau ThT inhib: -5.8%; Tau fibril FP: -6.8%; Tau fluor counter: -11.9%

How did O=C(N/N=C/c1ccc(F)cc1)c1ccc(Br)cc1 do in these assays?
Tau ThT inhib: -22.5%; VP16 counter: -0.6%; Tau fibril FP: 1.5%; Tau fluor counter: -6.1%; RORgamma inh: inconclusive

How did CC1CCCCN1C(=O)NC12CC3CC(CC(C3)C1)C2 (centres undefined) do in these assays?
Tau ThT inhib: -9.7%; VP16 counter: 2.2%; Tau fibril FP: 5.7%; Tau fluor counter: 1.1%; RORgamma inh: -3.8%

What do the screens show for `O=C(NC(=S)NNS(=O)(=O)c1ccccc1)c1cccnc1`?
Tau ThT inhib: -18.4%; VP16 counter: -9.9%; Tau fibril FP: inconclusive; Tau fluor counter: -12.3%; RORgamma inh: inconclusive

What do the screens show for `CC(N)(Cc1ccc(O)c(O)c1)C(=O)O` (centres undefined)?
Tau ThT inhib: 3.98µM*; Tau fibril FP: inconclusive; Tau fluor counter: inconclusive

What do the screens show for `COc1cccc(-c2ccc(NC(=O)C3CCCN(Cc4ccc(CO)o4)C3)cc2)c1` (centres undefined)?
VP16 counter: 2.9%; RORgamma inh: 6.8%
